Compounds with a hit are over-represented: about 17% of the library has one in this group of screens.
TDP1 inh – inhibitors of human tyrosyl-DNA phosphodiesterase TDP1; recombinant TDP1, AlphaScreen DNA substrate cleavage; Potency, µM (series often up to 130 µM), actives largely listed as inhibitors; actives 0.28% (n = 350,000); AID 485290; also: nearly all actives have a fitted effect of over 40% in size
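Recombinant human Tdp1 (E. coli-expressed, 1 nM final) preincubated with compounds 15 min at room temperature, then 5'-biotin/3'-phosphotyrosine-FITC DNA substrate (15 nM final) added for 5 min. AlphaScreen beads (10 ug/ml final) added 10 min; cleavage lowers signal.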
ClpP mod – qHTS Assay for Activators of ClpP. ATP-dependent Clp protease proteolytic subunit (Bacillus subtilis (strain 168)), P80244. purified B. subtilis ClpP, FRET peptide cleavage, 20 min. Potency, µM (series often up to 57.5 µM). actives 1.9% (n = 340,000); active = well fitted falling curve with a large enough effect; inconclusive = small, poorly fitted or top-dose-only effect; inactive = no such curve, though single readings can be large or run the other way; also: the source files actives as falling curves though it sought activators and does not explain the sign; nearly all actives have a fitted effect of over 65% in size
Target sequence (P80244 whole entry, looked up): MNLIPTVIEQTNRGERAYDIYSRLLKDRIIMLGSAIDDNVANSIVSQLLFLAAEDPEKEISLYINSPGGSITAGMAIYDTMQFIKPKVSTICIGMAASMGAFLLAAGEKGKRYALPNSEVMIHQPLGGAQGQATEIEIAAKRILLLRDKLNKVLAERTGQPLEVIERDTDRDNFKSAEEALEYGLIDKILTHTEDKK
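Purified B. subtilis ClpP, 10 microg/mL final in Tris/HCl pH8 with KCl, BSA, glycerol and Tween-20, cleaved an Abz/nitrotyrosine-quenched decapeptide. Fluorescence (ex 320, em 430) was read at 0 and 20 min at room temperature. Delta was normalized to 5.8 microM ADEP and DMSO/no-enzyme controls.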
DT40 TDP1 CPT – growth inhibition of DT40 Tdp1-/-;hTDP1 cells with camptothecin (screen for TDP1 inhibitors) | AID 686979 | chicken DT40 Tdp1-/-;hTDP1 cells + 20 nM CPT, ATP luminescence, 48 h | Potency, µM (highest dose often 46.2 µM), hits mostly inhibitors | actives 12% (n = 420,000); also: nearly all actives have a fitted effect of over 55% in size
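Chicken DT40 Tdp1-/- cells complemented with human TDP1, 400 cells/well, exposed to compounds plus 20 nM camptothecin for at least 48 h at 37 C; viability read as ATP content by CellTiter-Glo luminescence.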
TDP1 cell noCPT – qHTS for Inhibitors of human tyrosyl-DNA phosphodiesterase 1 (TDP1): qHTS in cells in absence of CPT | DT40 Tdp1-/- hTDP1 cells, no CPT, ATP luminescence, 48 h | Potency, µM (series often up to 46.2 µM), most hits filed as inhibitors | AID 686978, 2013 | actives 15% (n = 420,000); also: nearly all actives have a fitted effect of over 55% in size
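Growth kinetics read by CellTiter-Glo luminescence after ≥48 hr at 37 °C. Cells: DT40 Tdp1-/- stably carrying human TDP1, 400 per well, compound exposure in the absence of CPT (DMSO vehicle).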
Hits are given with their value; 0 = inactive; ? = inconclusive; - = not tested or not shown; [ ] = dose if it differs, or a comment. Unless noted, calls follow the shape of the dose curve; as a rule, active = well fitted curve in the direction sought with a large enough effect; inconclusive = small, poorly fitted or top-dose-only effect, or another doubt; inactive = no such curve, though single readings can be large; an effect the other way counts as inactive or inconclusive.

SMILES	TDP1 inh	ClpP mod	DT40 TDP1 CPT	TDP1 cell noCPT
CN=c1scc(-c2ccc(OC)cc2)n1/N=C(\C)c1cccnc1	0	0	?	18µM
CC(Oc1ccccc1F)C(=O)NCC1(N2CCOCC2)CCCCC1 (centres undefined)	0	0	?	18µM
COc1ccc(Cn2c(-c3ccco3)nc3oc4cc(OC)ccc4c(=O)c3c2=O)cc1	0	0	?	16µM
Cc1cccc(C(=O)N2CCc3cc(CNC(=O)c4cc5ccccc5[nH]4)ccc32)c1	0	?	0	0
Cc1cc(C(=O)COC(=O)c2ccc(O)cc2O)c(C)n1-c1ccc(OC(F)F)cc1	0	0	21µM	7.3µM
CCOC(=O)N1CCN(C(=O)c2ccc(CS(=O)c3ccccc3)o2)CC1 (centres undefined)	0	0	0	0
O=C(COC(=O)CN1C(=O)C2CC=CCC2C1=O)Nc1cccc([N+](=O)[O-])c1 (centres undefined)	-	0	0	0
CC(C)CCn1c(SCC(=O)c2ccccc2)nc2c1c(=O)[nH]c(=O)n2C	0	0	?	0
O=[N+]([O-])c1ccc(COc2cccc(CN3CCCCC3)c2)cc1	-	0	?	16µM
CCOc1cc(/C=C(\CC(=O)O)c2nc3ccccc3s2)ccc1OCC(=O)Nc1cccc(C(F)(F)F)c1	-	0	?	?
COc1ccc(Cc2c(Cl)ncnc2Cl)cc1	0	0	0	?
CC(=O)NC(c1ccccc1)c1nc(-c2cc3ccccc3o2)cs1 (centres undefined)	-	0	23µM	?
COc1ccccc1CN(C(=O)Cc1cccs1)C(C(=O)NC1CCCC1)c1ccncc1 (centres undefined)	0	0	?	?
Cc1cc(C)nc(N/C(=N\S(=O)(=O)Cc2ccccc2)Nc2ccccc2Br)n1	0	0	20.6µM	20.6µM
Oc1cc(CNCc2ccccc2)c(O)cc1CNCc1ccccc1	-	-	?	13µM
Cc1ccc(CN2CCSCC2)c(C)c1	0	0	0	0
COc1cccc(/C=N/NC(=O)c2cc3c(OC)cccc3[nH]2)c1O	0	0	5.2µM	6.5µM
COc1cc(/C=C(\C#N)c2nc3ccccc3[nH]2)c([N+](=O)[O-])cc1OCc1ccccc1	0	0	23µM	18µM
Cc1oc(-c2ccccc2NC(=O)C2CCC2)nc1CNC(=O)c1c(F)ccc(F)c1F	-	-	0[9.04 µM]	0
N#Cc1ccc(C(=O)Nc2ccc(Cl)c(-c3nc4cc(Cl)ccc4o3)c2)c(F)c1	0	0	23µM	18µM
O=C(Nc1ccccn1)c1sc2cc([N+](=O)[O-])ccc2c1Cl	0	0	23µM	?
Cc1ccc(C(=O)Sc2cccccc2=O)cc1	-	-	0.731µM	0.517µM
CC(=O)N1CCN(CC(=O)Nc2ccccc2Sc2ccccc2)CC1	0	0	?	23µM
O=C(OCC1CCCO1)c1ccc2c(c1)N(Cc1ccc(F)cc1)C(=O)c1ccccc1S2(=O)=O (centres undefined)	0	0	0	0
O=C(Cn1nc(C(=O)O)c2ccccc2c1=O)Nc1ccc2c(c1)C(=O)c1ccccc1C2=O	0	-	-	-
SMILES	TDP1 inh	ClpP mod	DT40 TDP1 CPT	TDP1 cell noCPT
COc1ccc(CC(N)c2csc(NC(=O)Nc3ccc(F)cc3)n2)cc1 (centres undefined)	-	0	23µM	13µM
CN(C)CCNC(=O)CN1C(=O)COc2ccc(S(=O)(=O)N3CCCC3)cc21	0	0	0	0
CCOc1ccc(CC2NCCc3cc(OCC)c(OCC)cc32)cc1OCC (centres undefined)	0	0	3.7µM	4.1µM
COc1cc(-c2noc(-c3ccc(NCc4ccco4)c([N+](=O)[O-])c3)n2)cc(OC)c1OC	0	0	12µM	7.3µM
Cc1noc(C)c1NC(=O)N(C)C[C@H]1Oc2ccc(NC(=O)Nc3ccc(C(F)(F)F)cc3)cc2C(=O)N([C@H](C)CO)C[C@@H]1C	0	0	0	0
Cn1cnc2c(NC3CCCC3)ncnc21	0	-	0	0
COc1ccc(C(CNC(=O)c2cccc(S(=O)(=O)NCc3ccccc3)c2)N2CCOCC2)cc1 (centres undefined)	0	0	?	20.6µM
CC(C)CN=Cc1c(O)c([N+](=O)[O-])cc2oc3c(c12)CCCC3	0	0	?	?
CCCCCCCCCCCCCCCC(=O)NCCc1ccc(O)c(O)c1	0	-	-	-
CC(=O)Nc1ccc(/C(C)=N/Nc2nc(Nc3cccc4ccccc34)nc(N3CCOCC3)n2)cc1	0	0	20.6µM	20.6µM
O=C(COc1ccc(Cl)cc1)Nc1cc(S(=O)(=O)N2CCCCC2)ccc1N1CCCCC1	0	0	2.9µM	10µM
O=C(OC1CCOC1=O)c1cc(S(=O)(=O)N2CCOCC2)c(Cl)cc1Cl (centres undefined)	0	0	0	0
CC1(C(=O)NC(=S)NNC(=O)c2ccncc2)CCCCC1	0	0	13µM	16µM
C/C(=N\NC(=O)c1ccc(Cl)c(Cl)c1)c1ccccn1	-	-	0.411µM	0.517µM
Cc1sc2nc(COC(=O)c3ccc(N4CCCC(C)C4)c([N+](=O)[O-])c3)[nH]c(=O)c2c1C (centres undefined)	0	0	?	16µM
COCCNC(=O)c1c(NC(=O)c2cc(=O)c3cc(Cl)ccc3o2)sc2c1CCCC2	0	0	0	0
O=c1oc(-c2cccc(Cl)c2)nc2c1cnn2-c1ccccc1	0	?	?	?
O=C(CSc1ncn[nH]1)Nc1ccccc1C(=O)O	0	0	0	0
C=CCNc1nc(C(=O)OC(C)C(=O)c2ccc(C)cc2)cs1 (centres undefined)	0	0	0	?
O=c1[nH]c2ccccc2cc1-c1nnn(-c2ccccc2)n1	-	0	16µM	?
C[C@@H]1CCCCO[C@H](CN(C)C(=O)CCC(F)(F)F)[C@@H](C)CN([C@H](C)CO)C(=O)c2cc(NC(=O)c3ccncc3)ccc2O1	-	0	?	?
COc1ccc(CC(=O)Nc2sc3c(c2C(=O)Nc2ccc(C)cc2)CCCCC3)cc1	0[12.3 µM]	0	?	16.4µM
CCNc1nc(-c2sc(NC(=O)C(C)(C)C)nc2C)c(-n2cc(-c3ccccc3)nn2)s1	-	?	10µM	7.3µM
O=C(NCCc1ccc(C(F)(F)F)cc1)C1CC(=O)N(c2ccc3c(c2)OCCO3)C1 (centres undefined)	0	0	?	21µM
CCCn1c(=O)n(-c2cc(Cl)c(OC)cc2OC)c(=O)c2c3c(sc21)CN(C(C)=O)CC3	0	0	?	?
CCCCn1cc2c(c1-c1ccc(Cl)cc1)c(=O)n(C)c(=O)n2C	0	?	?	14.6µM
C[C@@H]1CN([C@@H](C)CO)C(=O)c2cc(Br)cnc2O[C@H]1CN(C)Cc1cccc(C(=O)O)c1	-	0	0	0
CCN=C1NN=C(c2cc(C)n(Cc3ccco3)c2C)CS1	0	0	16.4µM	18.4µM

From PubChem
